From the OligoGym collection

Molecular target: TCL1B
Experiment: pooled miR-30 sensor sort-seq; sequence = guide strand
Settings: shRNA
Further: reference of the scale not given here.

Sequence	sensor-assay potency score (higher = more potent)
TGCTCCATAGAGTCAATCTGGC	-0.928
TCTGGATCCACAGACGGCCAGG	-1.15
TTCATATCTGCTGCCCTGGGAG	-0.879
ATGCTGGGTTCATATCTGCTGC	-1.39
AACTGGAATCCGCTGCTCGGTA	-1.06
TGTTAGGACCAGCTGCTCCATA	-1.25
TCCTCATCTTCGTAGATGCCAG	-1.52
TACATGAAGATCCTCACTGAGG	-0.791
TTGAACCGCACGACCACAGTCA	-0.246
TTAATTAACCAGTACTGTGAGG	-0.714
TCTGCTATTTCCCAGAAACTGG	-1.48
TTTCCCAGAAACTGGAATCCGC	-0.902

Molecular target: TCTN3
Experiment: as above
Settings: shRNA

Sequence	sensor-assay potency score (higher = more potent)
TAACTTGCTGAGAATCCTGTAT	-0.198
TATATCATCAGTCAGAGCCAAG	-1.46
TGTAACTTGCTGAGAATCCTGT	0.381
TTACTCTCTAGGAAACCTGCAG	0.205
TTTATAGCTGAAATGCTGCAGT	0.223
TTAGAATCCATGAAAACTCTTG	0.212
TTTTACTCTCTAGGAAACCTGC	-1.11
TTTTAACAGAGCAACTTCCATT	-0.964
TTGTCTACACAAACCCAGCTTG	-0.828
TATAGGAATCGAACTCCTGATA	-0.82
